USP28 block: human USP28 deubiquitinase inhibition; Q96RU2; AID 1645857; inhibition, % at 25 µM; 3% of 47,000 active; purified USP28, Ub-rhodamine cleavage fluorescence, 30 min
USP7 block: human USP7 deubiquitinase inhibition; 0.3% of 47,000 active; purified USP7, Ub-rhodamine cleavage fluorescence; AID 1645854; inhibition, % at 20 µM; Q93009
OTUD3 block: human OTUD3 deubiquitinase inhibition. Q5T2D3. purified OTUD3, Ub-rhodamine fluorescence, 2 h. inhibition, % at 25 µM. 0.7% of 47,000 active. AID 1645858
USP10 block: blocks human USP10 ubiquitin-rhodamine cleavage; purified USP10, Ub-rhodamine fluorescence, 60 min; Q14694; inhibition, % at 20 µM; 1.1% of 47,000 active
UCHL1 block: inhibitors of human UCHL1 deubiquitinase | P09936 | purified UCHL1, Ub-rhodamine cleavage fluorescence | inhibition, % at 20 µM | 0.2% of 47,000 active
* hit, by the source's call; . = not tested or not shown. The list is not random: actives were taken first. Their share in the collection is about 4.2%. No stated cut-off is given here; in the data, active means inhibition above about 30%; inactive means the rest.

SMILES | USP28 block | USP7 block | OTUD3 block | USP10 block | UCHL1 block
Cc1noc(NS(=O)(=O)c2ccc(NC(=O)COc3ccc(N(C)C(=O)c4ccc(Cl)cc4)cc3)cc2)c1C | . | -1.9 | -0.1 | 16.5 | -3.5
CCOC(=O)c1csc(-c2ccc(F)cc2F)n1 | 42.0* | -3.7 | 11.7 | 0.2 | 0.9
COc1ccccc1NC(=O)N1Cc2cccn2-c2ccccc21 | 8.2 | 4.9 | -3.1 | 3.5 | 1.9
COc1ccccc1N1CCN(C(=O)c2ccc3c(=O)n(CCc4ccccc4)c(=O)[nH]c3c2)CC1 | 7.8 | 6.8 | 5.2 | 40.2* | 5.6
Cc1nc(-c2cccc(N3CC(C(=O)NC4CCCC4)CC3=O)c2)no1 (stereo not given) | -0.8 | -0.9 | -8.6 | -1.5 | 0.6
CCCCCCCC/C=C\CCCCCCCc1cc(O)cc(O)c1C(=O)O | -0.1 | 4.1 | 6.4 | 0.8 | 0.4
Cc1ccc(Nc2nccc(C3CCCN(C(=O)C4CC4)C3)n2)cc1 (stereo not given) | 0.4 | 0.2 | -2.5 | 0.2 | 0.3
CCC(C)NC(=O)Cn1c(=O)n(-c2ccccc2)c(=O)c2ccc(C(=O)NCc3ccco3)cc21 (stereo not given) | 38.7* | -4.5 | 31.8* | 7.0 | 3.6
Clc1ccc2c(NCc3cccs3)ncnc2c1 | 33.8* | 1.0 | 17.1 | 1.6 | 0.5
Cc1ccc(NC(=O)c2cc(-c3ccccn3)nc3c(Cl)cccc23)nc1 | -17.5 | 24.4 | -12.5 | -4.0 | -6.5
COc1ccc(NC(=O)COC(=O)Cn2cnc3ccccc32)cc1OC | -9.7 | -3.3 | -7.4 | 0.0 | 0.0
C=C1CCC2[C@](C)(CCC[C@]2(C)C(=O)OC)[C@H]1CCc1ccoc1CNC(C)C (stereo not given in full) | 24.2 | 11.2 | 30.3* | -2.8 | 4.8
Cc1nc(SCC(=O)NC(C)c2ccccc2)c2oc3ccccc3c2n1 (stereo not given) | 0.9 | 3.8 | 21.2 | 39.7* | 2.0
Cc1cc(N2CCCCC2)nc2ccc(NC(=O)c3ccncc3)cc12 | 37.5* | -16.1 | -23.9 | -2.7 | -6.1
Cc1cccc(NC(=O)c2cc(-c3ccc(C)c(C)c3O)n[nH]2)c1 | 27.8 | 16.3 | 9.2 | 25.8 | 6.1
Cc1ccc(NC(=O)Nc2ccccc2)c(=O)n1CC(=O)N1CCN(c2ccccn2)CC1 | 9.5 | 0.5 | 5.3 | 0.0 | -0.3
CC(OC(=O)c1cccc(N(C)C)c1)C(=O)Nc1sccc1C(N)=O (stereo not given) | -3.1 | -3.6 | -2.4 | -4.4 | -0.8
O=C(CCCn1c(SCc2ccccc2F)nc2ccccc2c1=O)NCCc1ccccc1 | 1.6 | 5.1 | 5.8 | 2.0 | -1.8
CNC(=O)C1CN(C(=O)c2ccc(OC)cc2)CC12CCCC2 (stereo not given) | -2.2 | 0.8 | 54.7* | 0.1 | 0.0
COc1ccc(C)cc1NC(=O)C(Sc1nnc(C2CC2)n1Cc1ccccc1)c1ccccc1 (stereo not given) | 30.1* | 3.5 | 13.7 | 3.6 | 7.1
Cc1ccc(C)c(NC(=O)C(Sc2nnc(C)n2Cc2ccccc2)c2ccccc2)c1 (stereo not given) | 16.0 | -4.8 | 14.4 | 4.7 | 5.2
CS(=O)(=O)c1cccc(N2CCN(CC3CC3)C2=O)c1 | 32.9* | -1.5 | 6.5 | 1.1 | 2.3
Cc1ccc(CN2C(=O)COc3ccccc3C2=O)cc1 | 38.8* | -75.9 | 15.4 | 3.8 | 2.3
Cc1ccc(NC(=O)c2nnn(-c3ccccc3)n2)cc1 | 28.7 | -8.9 | -3.2 | 5.8 | 2.5
CNc1nc2c(c(=O)n1C)CN(C(=O)Nc1cccc3ccccc13)CC2 | 43.3* | -85.8 | 59.5* | 21.3 | 28.3
SMILES | USP28 block | USP7 block | OTUD3 block | USP10 block | UCHL1 block
Cc1nc(NC(=O)c2nnn(-c3ccc(F)cc3)n2)sc1C | 6.1 | 1.2 | -2.0 | 2.8 | 3.5
CC1(C)CC(=O)c2ccc(OCc3ccc([N+](=O)[O-])cc3)cc2O1 | 35.7* | -88.4 | 2.3 | 7.2 | 4.2
O=C1CC[C@H](O)c2cccc(O)c21 | 3.5 | 0.1 | 20.9 | 2.3 | 0.0
CC(C)OCCCn1c(=O)c2ccccc2n2c(CCC(=O)NCc3ccccn3)nnc12 | -2.7 | 0.3 | -0.9 | 1.2 | 0.5
Cc1cccc(C(=O)Nc2c(C)nn(Cc3cccc4ccccc34)c2C)c1 | 30.9* | 6.3 | 13.7 | 0.4 | 3.4
COc1ccc(OC)c(NC(=O)c2nc(C3CCC3)oc2C)c1 | 11.7 | 5.4 | 18.4 | 8.2 | 6.9
CCc1nccn1Cc1noc(-c2ccc3c(c2)OCO3)n1 | 48.0* | 0.9 | 14.1 | 0.6 | 2.4
CCCCCC1OC(=O)c2c(C)cccc2Oc2ccc(O)c(C=O)c2/C=C/C1O (stereo not given) | 53.4* | -98.4 | 44.8* | 30.6* | 40.6*
O=C(CCn1cnc2ccccc2c1=O)N1CCCC(c2nnc(C(F)(F)F)o2)C1 (stereo not given) | -11.9 | 0.9 | -8.8 | 0.8 | -1.5
O=C(Nc1ccccc1Cl)c1ccc(CN2CCC(Cc3ccccc3)CC2)cc1 | -13.7 | 11.0 | 2.7 | 8.0 | 4.9
COc1ccc(C)cc1NC(=O)COc1ccc2c(c1)OCO2 | -4.5 | 2.8 | -3.2 | 4.2 | -0.6
Cc1nnc(SCC(=O)Nc2ccc3[nH]c(=O)[nH]c3c2)n1-c1ccccc1 | 1.7 | 0.2 | -2.1 | -6.9 | -0.1
CC1=C(c2ccc(C)c(C)c2)S(=O)(=O)NC1=NCC(=O)NCCc1ccc(C)cc1 | 31.8* | 3.1 | 8.7 | 5.6 | 0.4
Cc1c(C)n(C)c2ccc(C(=O)NC3CCN(Cc4ccccc4)CC3)cc12 | 35.2* | 0.0 | -8.5 | -5.4 | 0.4
O=C(COC(=O)Cn1cnc2ccccc21)Nc1ccc2c(c1)OCCO2 | 55.6* | 0.9 | 2.0 | -5.3 | 1.4
Cc1c(C(=O)N(C)c2nc3c(s2)CCc2occc2-3)oc2ccccc12 | 39.9* | 4.3 | 36.0* | 8.8 | 5.6
O=C(NC1CCCC1)C1CC(=O)N(c2cccc(-c3noc(-c4cccs4)n3)c2)C1 (stereo not given) | -1.4 | 1.4 | 0.4 | 45.3* | 3.9
COc1ccc([N+](=O)[O-])cc1NC(=O)C(C)OC(=O)c1cc(=O)[nH]c2ccc(S(=O)(=O)Nc3ccc(F)cc3)cc12 (stereo not given) | 20.2 | -25.6 | -8.9 | 19.6 | 0.1
O=C(CCCC1=NS(=O)(=O)c2ccccc2N1)Nc1ccc(F)c(F)c1 | -0.8 | -3.7 | 4.9 | -0.9 | -2.0
Cn1cc(-c2ccncc2)cc1C(=O)NC1CCN(Cc2ccccc2)CC1 | 10.3 | 10.6 | 9.4 | -2.4 | 2.3
Cc1ccc(C)c(NC(=O)CCc2nc(CSc3nc4ccccc4o3)no2)c1 | 19.6 | 1.0 | 39.3* | 1.6 | 3.4
CC(C)(C)n1ncc2c(=O)n(CC(=O)Nc3cccc([N+](=O)[O-])c3)cnc21 | 3.3 | -58.4 | 11.8 | -0.9 | 0.9
O=C(NCCc1cccnc1)c1nc2c(s1)CCCN2C(=O)C1CC1 | 21.4 | 3.2 | 18.2 | -2.8 | 1.0
Cc1ccccc1-n1nnnc1-c1ccc2ccccc2n1 | -3.5 | -1.4 | -0.2 | 0.4 | 0.4
O=c1oc2c3c(c(Cl)cc2c2c1CCCC2)OCN(Cc1ccccc1)C3 | -23.7 | -16.4 | 1.0 | 4.5 | 8.3
Cc1ccc(NC(=O)c2cnc3c(c2)c(=O)n(C)c(=O)n3C)cc1 | 0.3 | 1.6 | -3.6 | 1.1 | 1.8
CC(=O)Nc1ccc(NC(=O)c2cc(-c3cc(C)cc(C)c3O)n[nH]2)cc1 | 45.5* | 3.8 | 3.3 | 10.0 | 3.7

Screens as filed in PubChem BioAssay.
